# CYP2C19 inhib = blocks human cytochrome P450 2C19. P33261. CYP2C19 Supersomes, luciferin-H EGE luminescence, 30 min. inhibition, % at 5 µM. 96,000 compounds, 21% hits. AID 778;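 active means CYP2C19 inhibition above a set limit at 5 µM in the primary screen, cut at about 50% in these data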;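 further: plate controls were negative control wells for no effect and 2.5 mM tranylcypromine positive control for full effect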
# Measles CPE = protection of cells from measles virus; Measles virus-infected cells, CPE protection, absorbance; protection (pct of control), % at 4 µM; 140,000 compounds, 1.5% hits; AID 841; in the data active means protection mostly above about 24%, no sharp cut-off; inactive means mostly below about 26%
# CYP2C9 activ = CYP2C9 (human) activation | P11712 | recombinant CYP2C9, luciferin-H conversion, luminescence; stronger effect = higher value; factor 1 = untreated enzyme, 0 = blocked | activation factor at 5 µM | 96,000 compounds, 1.4% hits;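 active means activation factor of 2 or more for CYP2C9 at a 5 µM dose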;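 further: 0 = sulfaphenazole-blocked wells and 1 = vehicle-only wells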
# Target sequence (P11712 whole entry, looked up): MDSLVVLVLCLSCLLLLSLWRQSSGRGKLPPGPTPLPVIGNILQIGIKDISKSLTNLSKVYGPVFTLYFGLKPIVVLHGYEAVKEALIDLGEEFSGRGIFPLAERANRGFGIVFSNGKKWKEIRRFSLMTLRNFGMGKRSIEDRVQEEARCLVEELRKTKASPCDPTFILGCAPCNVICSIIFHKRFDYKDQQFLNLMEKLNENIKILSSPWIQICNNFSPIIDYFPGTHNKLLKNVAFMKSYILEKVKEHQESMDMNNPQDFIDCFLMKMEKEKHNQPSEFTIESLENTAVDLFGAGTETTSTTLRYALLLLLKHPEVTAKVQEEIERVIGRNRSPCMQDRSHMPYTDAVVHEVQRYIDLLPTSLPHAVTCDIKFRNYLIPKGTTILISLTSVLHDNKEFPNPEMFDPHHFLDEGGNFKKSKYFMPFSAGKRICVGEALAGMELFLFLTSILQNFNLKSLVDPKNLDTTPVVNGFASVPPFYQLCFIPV
# CYP2C9 inhib = blocks human cytochrome P450 2C9; P11712; CYP2C9 Supersomes, luciferin-H conversion, luminescence; inhibition, % at 5 µM; 96,000 compounds, 20% hits;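 active means blocking of liver enzyme CYP2C9 beyond about 50% at 5 µM, limit read from the data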
# CYP2C19 activ = increases human CYP2C19 enzyme activity; P33261; recombinant CYP2C19, luciferin-H EGE luminescence; stronger effect = higher value; 0 = fully inhibited enzyme, 1 = untreated enzyme; activation factor at 5 µM; 96,000 tested, under 10 active;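 active means activation factor of at least 2 at 5 µM in the primary screen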;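 further: 0 = wells with 2.5 mM tranylcypromine and 1 = vehicle-only wells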
# * marks the source's active call; other numbers are inactive results; . = no result shown. Hits are enriched below; roughly 22% of the tested compounds scored in any of these assays.
SMILES,CYP2C19 inhib,Measles CPE,CYP2C9 activ,CYP2C9 inhib,CYP2C19 activ
COc1ccc(OC)c(C2=NOC(C(=O)N3CCC4(CC3)OCCO4)C2)c1 (stereo not drawn),41.9,9.0,1.8,-83.9,0.6
Cc1ccc(S(=O)(=O)NP(=O)(Oc2ccccc2)Oc2ccccc2)cc1,12.7,5.0,0.2,78.5*,0.9
CC(NCc1ccc(Cl)c(Cl)c1)C(O)c1ccccc1 (stereo not drawn),99.8*,32.5,0.6,41.5,0
Cc1ccccc1-c1nc(CS(=O)CC(=O)N2CCC3(CC2)OCCO3)c(C)o1 (stereo not drawn),14.7,3.7,1,2.2,0.9
Cc1ccsc1-c1nc(CSCC(=O)N2CCC3(CC2)OCCO3)c(C)o1,67.2*,5.4,1,1.0,0.3
O=C(c1csc2c1CCCCC2)N1CCC2(CC1)OCCO2,98.4*,7.3,1.4,-37.5,0
COc1ccccc1N1CCN(Cc2cccc(OC)c2O)CC1,51.5*,12.4,1,2.7,0.5
CC(=NC(C)c1ccccc1)c1c(O)[nH]c(=O)[nH]c1=O (stereo not drawn),-14.6,3.3,1,2.2,1.1
COc1nc2ccccc2c(=O)n1-c1ccc(C)cc1,.,4.6,.,.,.
Fc1ccc(Cn2nnnc2C(c2ccc(Cl)cc2)N2CC=C(c3ccc(F)cc3)CC2)cc1 (stereo not drawn),.,40.9*,.,.,.
CCn1c(O)c(C=Nc2ccc(N3CCOCC3)cc2)c(=O)n(CC)c1=S,21.9,35.1*,0.9,7.6,0.8
Oc1c(Br)cc(Br)cc1Oc1ccc(Br)cc1Br,.,16.6,.,.,.
CN(C)c1ccc(NC(=O)CN2C(=O)CN=C(c3ccccc3)c3cc(Cl)ccc32)cc1,96.5*,6.7,0.3,65.1*,0
COC(=O)C(C)Oc1cc(C)cc2oc(=O)c3c(c12)CCCC3 (stereo not drawn),55.0*,7.2,0.1,92.5*,0.4
COC(=O)C(C)Oc1cc(C)cc2oc(=O)c3c(c12)CCC3 (stereo not drawn),71.9*,5.5,0.1,92.1*,0.3
O=P(NS(=O)(=O)c1ccccc1)(Oc1ccccc1)Oc1ccccc1,-0.5,5.5,0.3,65.1*,1
O=C(c1ccccc1F)c1cn(CC(=O)N2CCCCC2)c2ccccc12,80.3*,8.0,0.7,30.5,0.2
ON1C2CCCCC2N(O)C1c1ccccc1 (stereo not drawn),16.1,23.9,0.9,5.5,0.8
CCOC(=O)c1nc2ccccc2c(=O)n1-c1ccc(C)cc1,45.9,6.8,0.4,55.0*,0.5
Cc1ccccc1N1C(=O)CC(=O)N(c2ccccc2C)C1=O,.,15.4,.,.,.
CCC(=Nc1ccc(OC)cc1OC)c1c(O)n(C)c(=O)n(C)c1=O,9.8,5.7,0.9,9.8,0.9
CP(C)(=O)CCC(=O)O,-17.4,37.7*,1.2,-20.7,1.2
O=C(Cn1ncc2c3ccccc3n(Cc3cccc(Cl)c3)c2c1=O)N1CCC2(CC1)OCCO2,79.3*,3.5,0.1,91.3*,0.2
CCOC(=O)c1c(NC(=O)C(c2ccccc2)c2ccccc2)sc2c1C1CCN2CC1,22.7,1.3,0.4,63.1*,0.8
CCC(=NCCOc1ccc(Cl)cc1)c1c(O)n(C)c(=O)n(C)c1=O,15.0,23.9,0.8,17.8,0.8
SMILES,CYP2C19 inhib,Measles CPE,CYP2C9 activ,CYP2C9 inhib,CYP2C19 activ
Cc1cc(NC(=O)CCC(=O)N2CCC3(CC2)OCCO3)no1,-22.8,4.7,1.2,-18.9,1.2
COc1ccc(-n2c(O)c(/C=C/C=Nc3ccccc3)c(=O)[nH]c2=O)cc1,.,18.6,.,.,.
Cn1c2ccccc2c2c(C(=O)N3CCC4(CC3)OCCO4)cn(C3CCCCC3)c(=O)c21,51.4*,7.7,0.3,69.3*,0.5
CCOC(=O)Cn1cc(C(=O)c2ccccc2F)c2ccccc21,68.2*,16.0,0.5,48.4,0.3
Cc1cc(OCC(=O)OC(C)C)c2c3c(c(=O)oc2c1)CCCC3,6.2,6.2,0.7,28.2,0.9
O=P(NS(=O)(=O)c1ccc(Br)cc1)(Oc1ccccc1)Oc1ccccc1,42.0,7.6,0,98.1*,0.6
CCCCC1(CN2CCCC2=O)C(=O)NC(=O)NC1=O,.,19.2,.,.,.
Cn1cc(C(=O)N2CCC3(CC2)OCCO3)c2c3ccccc3n(C)c2c1=O,10.4,6.7,0.9,8.0,0.9
Cc1ccc2c(c1)C1CN(C)CCC1N2C(=O)Nc1cccc(Cl)c1 (stereo not drawn),11.3,22.4,0.9,10.6,0.9
O=P(NS(=O)(=O)c1ccc(Cl)cc1)(Oc1ccccc1)Oc1ccccc1,.,9.0,.,.,.
Cc1c2cnn(CC(=O)N3CCC4(CC3)OCCO4)c(=O)c2c(C)n1Cc1ccccc1F,23.9,9.6,0.6,41.5,0.8
CCOP(=O)(OCC)C(NC(=O)C(C)C)C(Cl)(Cl)Cl (stereo not drawn),5.6,6.2,1,-0.1,0.9
COC(=O)c1cc(COc2cc(C)cc3oc(=O)c4c(c23)CCC4)c(C)o1,77.6*,.,0,96.9*,0.2
CCn1cc(C(=O)c2ccccc2)c2ccccc21,27.5,11.1,2.5*,-149.6,0.7
CC(NCc1ccccc1Cl)C(O)c1ccccc1 (stereo not drawn),96.3*,15.1,1,0.8,0
O=C(c1ccccc1)c1cn(CC(=O)N2CCOCC2)c2ccccc12,40.6,15.6,0.5,53.1*,0.6
COc1ccc([N+](=O)[O-])cc1N=Cc1c(O)n(CCc2ccccc2)c(=O)n(C(C)C)c1=O,.,22.2,.,.,.
CCOC(=O)c1nc2ccccc2c(=O)n1-c1cccc(C)c1,40.9,17.9,0.5,51.8*,0.6
COc1cc(CN2C(=O)NC(=O)C3(Cc4cc(C)ccc4N(C)C3)C2=O)cc(OC)c1 (stereo not drawn),36.2,7.3,0.5,48.3,0.6
COC(=O)C1C2c3ccccc3OC1(C)N=c1s/c(=C/c3cnn(C)c3C)c(=O)n12 (stereo not drawn),39.9,6.2,0.3,68.4*,0.6
CC(=O)Nc1cc(C(=O)N2CCC3(CC2)OCCO3)ccc1Sc1ccc(C)cc1,40.6,9.7,0.6,35.5,0.6
O=C(c1cc(S(=O)(=O)N2CCCCC2)ccc1F)N1CCC2(CC1)OCCO2,2.8,15.1,0.8,22.0,1
COc1ccc(C2C(C(=O)N3CCC4(CC3)OCCO4)CC(=O)N2c2ccc(OC)cc2)cc1 (stereo not drawn),61.2*,24.9,0.5,48.2,0.4
CCOc1ccc(-n2c(O)c(C=NCCCn3ccnc3)c(=O)[nH]c2=O)cc1,-13.3,15.3,0.6,43.4,1.1
CC(=O)Nc1ccc2c(c1)CC1(C(=O)N(C)C(=O)N(C)C1=O)C1CCCN21 (stereo not drawn),3.7,4.6,0.9,7.2,1
CCOc1ccccc1N1C(=O)NC(=O)C(CCc2ccncc2)(CCc2ccncc2)C1=O,.,5.2,.,.,.
N[C@@H](Cc1c[nH]c2ccccc12)c1nnc(SCc2ccc(Cl)cc2)o1,65.5*,1.6,0.6,43.7,0.3
O=C(c1ccccc1F)c1cn(Cc2ccccc2)c2ccccc12,60.4*,8.2,1,2.5,0.4
O=C(c1cccc(N2CCCC2=O)c1)N1CCC2(CC1)OCCO2,1.9,18.3,1.2,-18.7,1
Cc1ccc2c(c1)CC1(CN2C)C(=O)NC(=O)N(c2cc(C)ccc2C)C1=O (stereo not drawn),23.3,2.0,0.4,58.9*,0.8

# Compound activity deposited in PubChem BioAssay by several laboratories.
